{"source": "ChEMBL document CHEMBL1157539", "about": "“Thousands of chemical starting points for antimalarial lead identification” (Nature, 2010)"}
{"tested_on": "HepG2", "experiment": "GSK_TCMDC: Percent inhibition of human HepG2 cell line. Test compounds present at 10uM.", "format": "functional", "units": {"Inhibition": "%"}}
{"smiles": "Cc1cc(NC(=O)NCCN2CCC(NS(=O)(=O)c3ccc(C(F)(F)F)cc3)C2)c2ccccc2n1.O=C(O)C(F)(F)F", "note": "(stereo not given)", "Inhibition": 15}
{"smiles": "Cc1ccc(-c2nnc(Nc3ccc(C(=O)N4CCCCC4)cc3)c3ccccc23)cc1S(=O)(=O)NCC1CCCO1", "note": "(stereo not given)", "Inhibition": 0}
{"smiles": "Fc1ccc2c(NN=Cc3ccccc3F)ccnc2c1", "Inhibition": 10}
{"smiles": "C=C(C)C1CC=C(CN2CCCC(n3ccc4cc(NC(=O)c5ccco5)ccc43)CC2)CC1", "note": "(stereo not given)", "Inhibition": 13}
{"smiles": "O=C(Nc1cccc([N+](=O)[O-])c1)N(Cc1ccc(Cl)c(Cl)c1)C1CCNCC1", "Inhibition": 17}
{"smiles": "Cl.Cn1c(=O)n(C)c2cc(CNCCNc3ccnc4cc(Cl)ccc34)ccc21", "Inhibition": 17}
{"smiles": "CCOc1c(OC)ccc2c1CCN(CCN1CCC(CNC(=O)c3ccc(-c4ccc(C#N)cc4)cc3)CC1)C2", "Inhibition": 45}
{"smiles": "Cc1ccc(-c2nc3ccccc3o2)cc1NCc1cc(Cc2ccccc2)ccc1O", "Inhibition": 45}
{"smiles": "Cl.Oc1c(Cl)cc(-c2ccccc2)cc1CNC1CCCCC1", "Inhibition": 5}
{"smiles": "COc1cc(OC)cc(-c2nn(-c3ccc([N+](=O)[O-])cc3Cl)c(=S)n2CC2CCCO2)c1", "note": "(stereo not given)", "Inhibition": 5}
{"smiles": "COc1cccc(Nc2c(C(N)=O)cnc3ccc(-c4ccccc4)cc23)c1", "Inhibition": 2}
{"smiles": "Cc1nc2c(=O)sc3ccccc3c2n1Cc1ccccc1", "Inhibition": 0}
{"smiles": "Cc1nnsc1C(=O)Nc1cccc(-c2cccc(-c3nc4cc(F)ccc4[nH]3)c2)c1", "Inhibition": 35}
{"smiles": "Cc1ccc(S(=O)(=O)N(CCCN2CCN(C)CC2)Cc2csc(-c3ccc(CNCc4ccccc4)cc3)n2)cc1.O=C(O)C(F)(F)F", "Inhibition": 15}
{"smiles": "O=C(Nc1ccc(CCNCCCc2ccccc2)cc1)Nc1ccc(Cl)c(Cl)c1", "Inhibition": 33}
{"smiles": "Cl.N=C(N)c1ccc(Nc2nc(Nc3ccc(-c4ccccc4)cc3)ncc2[N+](=O)[O-])cc1", "Inhibition": 11}
{"smiles": "O=S(=O)(Nc1cccc(CCN2CCC(N3CCCCC3)CC2)c1)c1ccc2c(c1)OCCO2", "Inhibition": 8}
{"smiles": "CCOC(=O)COc1cccc(CNc2ccc3nc(N)nc(N)c3c2)c1", "Inhibition": 18}
{"smiles": "O=C(/C=C/c1ccc(Cl)c(Cl)c1)NCCCCCCN1CCN(C(=O)Nc2ccc(Cl)c(C(F)(F)F)c2)CC1", "Inhibition": 47}
{"smiles": "COc1ccc(NC(=O)[C@H](CC(C)C)Nc2cc(C)nc(NCCc3ccc(F)cc3)n2)cc1.O=C(O)C(F)(F)F", "Inhibition": 1}
{"smiles": "Cc1cc(NCCc2ccc(O)cc2)nc(NCC(c2ccccc2)c2ccccc2)n1", "Inhibition": 22}
{"smiles": "O=C(Nc1cccc(F)c1)NC1CCN(c2ccnc3cc(Cl)ccc23)CC1.O=C(O)C(F)(F)F", "Inhibition": 11}
{"smiles": "CCN(CC)S(=O)(=O)c1ccc(CCOCCCCCNCC(O)c2cc(Cl)c(N)c(Cl)c2)s1.O=C(O)/C=C/C(=O)O", "note": "(stereo not given)", "Inhibition": 35}
{"smiles": "Oc1ccc2[nH]c(-c3ccc(OC(F)(F)F)cc3)nc2c1CNC1CCCC1", "Inhibition": 32}
{"smiles": "O=C(Nc1cccc(CN2CCCN(Cc3ccc(F)cc3)CC2)c1)c1ccc(Cl)c(Cl)c1.O=C(O)C(F)(F)F", "Inhibition": 27}
{"smiles": "Cc1csc(-c2ncc(OC[C@@H](N)Cc3ccccc3)cc2-c2ccc3[nH]nc(C)c3c2)c1.O=C(O)C(F)(F)F", "Inhibition": 48}
{"smiles": "CCCc1cc(OC)c(CC2c3cccc(O)c3CCN2C)cc1OC.Cl", "note": "(stereo not given)", "Inhibition": 3}
{"smiles": "Brc1cc2c(cc1C=NNc1nc(=Nc3ccccc3)[nH]c(=Nc3ccccc3)[nH]1)OCO2", "Inhibition": 0}
{"smiles": "COC(=O)c1ccc2[nH]cc(C3CCN(CCC4CCN(C(=O)/C=C/c5ccc(Cl)c(Cl)c5)CC4)CC3)c2c1", "Inhibition": 24}
{"smiles": "Cc1cc(=NN=Cc2ccccc2Cl)c2cc(C(F)(F)F)ccc2[nH]1", "Inhibition": 0}
{"smiles": "CCc1c(CCNCCCCCCNCCc2ccc(OC)c(OC)c2CC)ccc(OC)c1OC.Cl", "Inhibition": 58}
{"smiles": "O=C(Nc1cccc(-c2cccc(-c3nc4ccccc4[nH]3)c2)c1)Nc1ccc(F)c(F)c1F", "Inhibition": 78}
{"smiles": "CC(=O)Nc1nc(C(=O)Nc2cccc(-c3ccc4c(cnn4CC4CC4)c3)c2)cs1", "Inhibition": 16}
{"smiles": "Cc1cccc(-c2cccc(CNc3nc(NCCc4ccc(O)cc4)nc(N4CCNCC4)n3)c2)c1.O=C(O)C(F)(F)F", "Inhibition": 50}
{"smiles": "O=C(/C=C/c1ccc(Cl)c(Cl)c1)NCCCCCN1CC[C@H](NC(=O)Nc2ccc(Oc3ccccc3)cc2)C1", "Inhibition": 47}
{"smiles": "O=C(O)C(F)(F)F.O=S(=O)(NC1CCN(c2ccnc3cc(Cl)ccc23)C1)c1ccc(C(F)(F)F)cc1", "note": "(stereo not given)", "Inhibition": 20}
{"smiles": "Cc1cc2nc(-c3ccc(C(=O)NCc4cccc(F)c4)cc3)[nH]c2cc1C", "Inhibition": 0}
{"smiles": "NC1=NC(c2ccccc2)(c2ccccc2)C(=O)N1Cc1ccc(-c2cccnc2)cc1.O=CO", "Inhibition": 15}
{"smiles": "Cc1nc(NCCc2c[nH]cn2)cc(NCc2ccccc2)n1", "Inhibition": 5}
{"smiles": "COc1ccc(-c2cccc(NC(=O)c3ccc(C#N)cc3)c2)cc1CN1CCN(C)CC1.O=C(O)C(F)(F)F", "Inhibition": 24}
